Shown are actives, neighbours in structure and some others; about 8.3% of the full set was active somewhere.
HCV inh = inhibitors of hepatitis C virus infection; Huh7.5.1 HCVcc-Cre infection, luciferase reporter, 44 h; Potency, µM (doses to about 41.8 µM), for the others: at the top dose activity change, negative = inhibition, usual class: inhibitors; actives 3.4% (n = 340,000); also: potency is read from the fitted curve at half-maximal effect
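Infectious HCV cell culture screen: compound-treated cells (1,000/well, pre-plated 4 h) are infected with HCVcc-Cre at roughly 0.5 moi and grown 44 h. Infection is quantified by luciferase signal after 15 min substrate incubation at room temperature.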
LASV entry inh = Lassa virus entry inhibition | Lassa virus pseudotype entry inhibition, cell reporter | Potency, µM (top dose mostly 37.9 µM), for the others: at the top dose activity change, negative = inhibition, most hits filed as inhibitors | actives 1.2% (n = 300,000) | AID 540256; calls by dose curve; tested in HEK293 cells; also: potency is read from the fitted curve at half-maximal effect; nearly all actives have a fitted effect of over 50% in size
HCMV antiviral = inhibitors of human cytomegalovirus | HFF cells, HCMV-luciferase reporter, 72 h; hits give low values | activity change, negative = inhibition, % at 57.5 µM | actives 4.5% (n = 410,000) | AID 1259415; in the data active = activity change below about -60%; inconclusive = no clear call, values can overlap the other calls; inactive = above about -39%
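Luciferase read-out from HCMV-luciferase-infected HFFs (MOI 1 PFU/cell) 72 h post infection at 37C; compounds added after 16 h cell attachment; activity normalized between buffer-only basal and Salinomycin (10uM) inhibitor controls.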
FMDV inh = blocks foot and mouth disease virus; AID 1159524; actives 1.2% (n = 410,000); Potency, µM (titrated, usually from 57.9 µM), for inactives: at the highest dose activity change, negative = inhibition, hits mostly inhibitors; FMDV antiviral cell-based qHTS; calls by dose curve; tested in HEK293T cells; also: read-out not given here; potency is read from the fitted curve at half-maximal effect; nearly all actives have a fitted effect of over 45% in size
Giardia FBPA inh = blocks Giardia fructose-bisphosphate aldolase activity; AID 2451; actives 0.71% (n = 290,000); Potency, µM (highest dose often 59.6 µM), without a hit: at the top dose activity, negative = inhibition, hits mostly inhibitors; purified Giardia FBPA; also: potency is read from the fitted curve at half-maximal effect; nearly all actives have a fitted effect of over 55% in size
Target sequence (A8B2U2 whole entry, looked up): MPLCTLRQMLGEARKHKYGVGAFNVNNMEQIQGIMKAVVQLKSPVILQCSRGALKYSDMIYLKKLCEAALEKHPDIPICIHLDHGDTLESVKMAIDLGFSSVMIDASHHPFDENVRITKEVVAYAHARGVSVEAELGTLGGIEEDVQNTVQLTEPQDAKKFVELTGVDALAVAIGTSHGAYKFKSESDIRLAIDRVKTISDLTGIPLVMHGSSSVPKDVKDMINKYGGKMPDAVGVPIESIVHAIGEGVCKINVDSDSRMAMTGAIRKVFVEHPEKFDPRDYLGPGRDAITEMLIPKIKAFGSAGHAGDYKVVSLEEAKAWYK
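Giardia FBPA (40 nM reagent) was preincubated 10 min at RT with compound (up to 57.5 uM final), then substrate plus GAPDH/TPI/NAD/arsenate coupling system with diaphorase/resazurin was added; resorufin fluorescence (525/598 nm) was read after 20 min.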
MARV entry inh = inhibitors of Marburg virus binding or cell entry | Marburg virus pseudotyped entry inhibition, cell reporter | actives 1.8% (n = 300,000) | Potency, µM (titrated, usually from 37.8 µM), for the others: at the highest dose activity change, negative = inhibition, hits mostly inhibitors | AID 540276; calls by dose curve; tested in HEK293 cells; also: potency is read from the fitted curve at half-maximal effect
* hit, by the source's call; [ ] = another dose, or the depositor's remark. Unless noted, calls follow the shape of the dose curve; as a rule, active = well fitted curve in the direction sought with a large enough effect; inconclusive = small, poorly fitted or top-dose-only effect, or another doubt; inactive = no such curve, though single readings can be large; an effect the other way counts as inactive or inconclusive. % is scaled to controls: 0 for no effect and ±100 for the full control effect.

How did COc1cc(CCC(=O)Nc2ccc(S(=O)(=O)N3CCCC3)cc2)cc(OC)c1OC do in these assays?
HCV inh: inconclusive; HCMV antiviral: 113.9; FMDV inh: -22.2%

What do the screens show for `CNc1nc2cnc(-c3cc(OC)c(OC)c(OC)c3)cc2n1Cc1ccccc1`?
HCMV antiviral: 53.3

What do the screens show for `Cc1c(C(=O)NCC2(N3CCOCC3)CCCC2)cnn1-c1nccc(-c2ccccc2F)n1`?
FMDV inh: -1.6%

How did CCCc1nn2c(=O)cc(COC(=O)c3cccc(NC(=O)COc4ccccc4C)c3)nc2s1 do in these assays?
LASV entry inh: inconclusive; HCMV antiviral: 20.3; FMDV inh: 14.1µM*

Results for CN(C)c1ccc(CNCCC(Cc2ccccc2)c2ccco2)cc1 (stereo not drawn) ?
HCV inh: inconclusive; LASV entry inh: inconclusive; HCMV antiviral: inconclusive; FMDV inh: -27.4%; Giardia FBPA inh: 7.8%; MARV entry inh: 14.6µM*

How did COc1ccc(N(CC(=O)NC(C)c2ccccc2)S(=O)(=O)c2ccc(C)cc2)cc1 (stereo not drawn) do in these assays?
HCV inh: -16.1%; LASV entry inh: -20.0%; HCMV antiviral: -1.9; FMDV inh: 10.8%; Giardia FBPA inh: -2.8%; MARV entry inh: -19.5%[46.1 µM]

Results for CCN(CC)C(=O)CN1C(=O)/C(=C/c2ccccc2)SC1=S ?
HCV inh: inconclusive; HCMV antiviral: -63.1*; FMDV inh: -12.9%; Giardia FBPA inh: 7.8%

How did COC(=O)[C@@H]1[C@@H](CO)[C@@H]2Cn3c(ccc(Br)c3=O)[C@H]1N2S(=O)(=O)c1cn(C)cn1 do in these assays?
HCMV antiviral: 65.2

Results for CCOc1ccc(C(=O)/C=C/c2cc(OC)c(OC)c(OC)c2)cc1 ?
HCV inh: -27.2%; LASV entry inh: inconclusive; HCMV antiviral: -88.3*; FMDV inh: inconclusive; Giardia FBPA inh: -12.2%; MARV entry inh: inconclusive

How did COC(=O)c1ccc(C(=O)OC)c(NC(=O)c2c(-c3ccccc3)c(-c3ccccc3)nn(C)c2=O)c1 do in these assays?
LASV entry inh: 3.5%[46.1 µM]; HCMV antiviral: -6.3; FMDV inh: -14.7%; MARV entry inh: 24.4%[46.1 µM]

Results for CC(=O)N(c1ccc(Cl)cc1)c1cn(C(C)=O)c2ccccc12 ?
HCV inh: 3.7%; LASV entry inh: -27.5%[46.1 µM]; HCMV antiviral: 72.2; FMDV inh: -16.1%; Giardia FBPA inh: 2.9%; MARV entry inh: inconclusive

Results for Cc1cccc2c1-c1sc(C(=O)Nc3cccnc3)cc1CO2 ?
HCV inh: 22.4µM*; HCMV antiviral: inconclusive; FMDV inh: 21.6%; Giardia FBPA inh: -1.2%

How did CC(C)COc1cccc(C(=O)Nc2ccc(CN3CCOCC3)cc2)c1 do in these assays?
HCV inh: 3.16µM*; LASV entry inh: inconclusive; HCMV antiviral: -26.0; FMDV inh: -19.3%; Giardia FBPA inh: -7.7%; MARV entry inh: inconclusive

Results for Cc1ccc(-n2nc(CO)c(C(=O)NCc3cccnc3)n2)cc1C ?
LASV entry inh: inconclusive; HCMV antiviral: 18.6; FMDV inh: -8.8%; MARV entry inh: inconclusive

Results for Cc1cccc(C(C)C)c1NC(=O)c1ccc2c(c1)CCN2S(C)(=O)=O ?
LASV entry inh: 17.7%[46.1 µM]; HCMV antiviral: -10.6; FMDV inh: -29.6%; MARV entry inh: 10.9%[46.1 µM]

What do the screens show for `COc1ccc(/C=C2/SC(=O)N(CCC(=O)Nc3ccccc3)C2=O)cc1OC`?
HCV inh: 24.6%; HCMV antiviral: -63.5*; FMDV inh: -26.6%; Giardia FBPA inh: -0.7%; MARV entry inh: -0.7%

How did CCCCC[C@H](O)/C=C/C=C/C/C=C\CCCC(=O)O do in these assays?
Giardia FBPA inh: 6.4%

What do the screens show for `COc1ccc(CN2CCN(C(=O)C3CCC(CNS(=O)(=O)c4ccccc4)CC3)CC2)c(OC)c1OC` (stereo not drawn)?
HCV inh: 3.55µM*; LASV entry inh: -7.0%[46.1 µM]; HCMV antiviral: -101.6*; FMDV inh: inconclusive; Giardia FBPA inh: -0.4%; MARV entry inh: inconclusive

How did Cc1noc(C)c1S(=O)(=O)Nc1ccc2c(c1)C(=O)N([C@H](C)CO)C[C@H](C)[C@@H](CN(C)C(=O)NC(C)C)O2 do in these assays?
HCV inh: inconclusive; HCMV antiviral: 26.1; FMDV inh: -1.2%

Results for O=C1OCC2=C1C(c1ccc3c(c1)OCO3)c1cc3c(cc1O2)OCO3 (stereo not drawn) ?
HCV inh: inconclusive; LASV entry inh: inconclusive; HCMV antiviral: -23.0; FMDV inh: 0.0%; MARV entry inh: -22.4%

Results for COc1ccc(C)cc1NC(=O)c1cnc2ccc(C)cn2c1=O ?
HCMV antiviral: 14.2; FMDV inh: 6.5%; MARV entry inh: -7.6%[46.1 µM]

Results for COc1ccc(C(=O)N/N=C\c2coc3ccc(Cl)cc3c2=O)cc1 ?
HCV inh: -24.0%; HCMV antiviral: -62.6*; FMDV inh: inconclusive; Giardia FBPA inh: 13.4%

What do the screens show for `CC[C@H](C)[C@H](NC(=O)[C@H](CCC(=O)O)NC(=O)CNC(=O)[C@@H](NC(=O)[C@@H]1CCCN1C(=O)[C@@H](NC(=O)[C@@H]1CCCN1C(=O)[C@@H]1CCCN1C(=O)[C@H](CC(N)=O)NC(=O)[C@H](CC(N)=O)NC(=O)[C@@H](NC(=O)[C@H](CCSC)NC(=O)[C@H](Cc1c[nH]c2ccccc12)NC(=O)CNC(=O)[C@@H](NC(=O)[C@H](CCC(N)=O)NC(=O)[C@@H](N)CCC(=O)O)[C@@H](C)CC)[C@@H](C)O)[C@@H](C)CC)C(C)C)C(=O)O`?
Giardia FBPA inh: -1.9%

What do the screens show for `O=S(=O)(NCC1CC1)c1cc(Cl)cc(Cl)c1`?
HCV inh: 3.4%; LASV entry inh: 10.4%[46.1 µM]; HCMV antiviral: -64.9*; FMDV inh: 37.4%; Giardia FBPA inh: -0.2%; MARV entry inh: -18.1%[46.1 µM]

Results for Cc1nc2cnc(Nc3ccccc3)nc2n(CCc2ccccc2)c1=O ?
FMDV inh: -5.8%; Giardia FBPA inh: 9.2%

How did O=C1/C(=C/c2cccnc2)CC/C1=C\c1cccnc1 do in these assays?
HCV inh: 2.2%; LASV entry inh: -2.8%[46.1 µM]; HCMV antiviral: -98.7*; FMDV inh: 28.2µM*; Giardia FBPA inh: 0.6%; MARV entry inh: inconclusive

How did C#CCn1c(=NC(=O)c2ccc(S(=O)(=O)N3CCc4ccccc4C3)cc2)sc2cc(S(N)(=O)=O)ccc21 do in these assays?
HCV inh: -20.1%; LASV entry inh: 9.2µM*; FMDV inh: -19.0%; Giardia FBPA inh: -4.6%; MARV entry inh: 14.1µM*

Results for COc1ccc(-c2csc3nc(-c4ccccc4OC)oc(=O)c23)cc1 ?
HCV inh: -17.1%; LASV entry inh: -4.0%[46.1 µM]; HCMV antiviral: -69.4*; FMDV inh: inconclusive; Giardia FBPA inh: -6.0%; MARV entry inh: inconclusive

What do the screens show for `COC(=O)C1=C(c2ccc(OC(F)(F)F)cc2)C[C@@H]2CC[C@H]1N2C(=O)N1CCCC1`?
HCV inh: 12.6µM*; HCMV antiviral: inconclusive; FMDV inh: inconclusive

Assay outcomes as filed in PubChem.
